Reference: PubChem BioAssay (NCATS)

Assay: Cell Proliferation Assay against the TMD8 Cell Line (AID 651645);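 further: cells exposed to compound for 48 h before reading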
Conditions: TMD8 DLBCL cell line proliferation/viability; at 46.1 µM (top of the series)
Excerpt: One class of targeted therapeutics showing early clinical success in killing of ABC DLBCL lines are small molecule inhibitors of the Bruton tyrosine kinase (BTK) 11.
Prior to any combination assays, using an NCATS developed oncology compound library called the Mechanism of Interrogation Plate (MIPE), two well studied ABC DLBCL lines (TMD8 and HBL1) were screened using a cell viability assay (CellTiterGlo) and a 12-point titration series for each single agent. These initial experiments offered insight into the concentration range that offered the best coverage of activity and non-activity to assure relevant data is generated. In addition to the viability signature associated with this library, we examined the apoptotic response of each agent versus the TMD8 line as judged by caspase 3/7 activation. Activity was assayed at both 8 and 16 hour time-points to gain an appreciation of which agents induced an apoptotic response in a reasonable timeframe from a therapeutic exposure perspective. MIPE was also assayed for single agent viability in a human mesenchymal stem cell (hMSC) line as a surrogate of each library member's potential therapeutic index.
A total of 500 log growing TMD8 cells are seeded per well in 5 uL of a RPMI with glutamine (or Glutamax), without phenol red plus 5% FBS and 1X Pen/Strep into 1536 -solid white high base tissue culture treated Greiner One Bio Plates (789173-F) using a multidrop combi dispenser and a small sterile cassette. Compounds and controls totaling 23nL per well (negative control DMSO and positive control 9.2 uM Bortezomib-final) are immediately added to the plates using a 1536 head pin tool from Kalypsys. The plates are then covered with stainless steel gasket lids from Kalypsys and incubated for 48 hours at 37C under 95% relative humidity with 5% CO2. After 48 hours, the plates are removed and allowed to reach room temperature before 3 uL of Cell Titer Glo reagent (Promega) is added using an Aurora Flying Reagent Dispenser Bioraptor. The plates are then spun at 1000 rpms to remove bubbles and incubated for 15 minutes at room temperature before read on a ViewLux using a luminescent filter with a 10 second exposure. The relative luciferase units are used to calculated percent activity using DMSO as 100% and Bortezomib as 0%.

Going from COC1(CS(=O)c2ccccc2)CCN(CCc2c[nH]c3ccc(F)cc23)CC1 (stereo not given) to COc1ccc(C(=O)c2c(C)n(CCN3CCOCC3)c3ccccc23)cc1, the viability (% of control) falls from 79.9% to 18.8%.

First: CS(=O)c1ccc(-c2nc(-c3ccc(F)cc3)c(-c3ccncc3)[nH]2)cc1 (stereo not given)
Second: O=C(O)C(=O)c1cn(Cc2ccccc2)c2ccc(-c3ccc(OC(F)(F)F)cc3)cc12
The viability (% of control) of the first is higher: 92.2% for the first, 75.1% for the second.

Going from C[C@@H]1[C@@H](CC(C[C@H]2O[C@@H]3O[C@]4(C)CC[C@@H]5[C@H](C)CC[C@@H]([C@H]2C)[C@@]35OO4)C[S+](=O)([O-])c2ccc(COC(=O)N(C)C)cc2)O[C@@H]2O[C@]3(C)CC[C@H]4[C@H](C)CC[C@@H]1[C@@]24OO3 (stereo not given in full) to C[C@@H]1[C@@H](C(=O)C[C@H]2O[C@@H]3O[C@]4(C)CC[C@@H]5[C@H](C)CC[C@@H]([C@H]2C)[C@@]35OO4)O[C@@H]2O[C@]3(C)CC[C@H]4[C@H](C)CC[C@@H]1[C@@]24OO3, the viability (% of control) rises from 5.05% to 6.12%.

Compared with CC(O)(CS(=O)(=O)c1ccc(F)cc1)C(=O)Nc1ccc(C#N)c(C(F)(F)F)c1 (stereo not given), CNC(=O)c1ccc(N2C(=S)N(c3ccc(C#N)c(C(F)(F)F)c3)C(=O)C23CCC3)cc1F is lower in viability (% of control): 109% for the first, 71.2% for the second.

Going from COC[C@H]1OC(=O)c2coc3c2[C@@]1(C)C1=C(C3=O)C2CCC(=O)[C@@]2(C)C[C@H]1OC(C)=O (stereo not given in full) to C[C@]12CCC(=O)C(O)=C1CC[C@@H]1[C@@H]2CC[C@]2(C)C(=O)CC[C@@H]12, the viability (% of control) rises from 17.1% to 87.8%.

Compared with CNC(=O)N1N=C(c2ccc(N)cc2)c2cc3c(cc2CC1C)OCO3 (stereo not given), Cc1cc(SCc2sc(-c3ccc(C(F)(F)F)c(F)c3)nc2C)ccc1OCC(=O)O is higher in viability (% of control): 5.8% for the first, 80.8% for the second.

First: CC(C)n1c(C=C[C@H](O)C[C@H](O)CC(=O)O)c(-c2ccc(F)cc2)c2ccccc21
Second: Cn1cc(C2=C(c3cn(C4CCN(Cc5ccccn5)CC4)c4ccccc34)C(=O)NC2=O)c2ccccc21
The viability (% of control) of the first is higher: 83.4% for the first, 3.76% for the second.

First: CN(C)CCN(C)CCc1ccc(Cl)c(Cl)c1
Second: Cn1c(CCCC(=O)O)nc2cc(N(CCCl)CCCl)ccc21
The viability (% of control) of the first is lower: 74% for the first, 95.4% for the second.

Going from CC1=C2C[C@@H]3[C@@H](CC=C4C[C@@H](O)CC[C@@]43C)[C@@H]2CC[C@]12O[C@H]1C[C@H](C)CN[C@H]1[C@H]2C to Cc1sc2c(c1C)C(c1ccc(Cl)cc1)=N[C@@H](CC(=O)OC(C)(C)C)c1nnc(C)n1-2, the viability (% of control) falls from 62.9% to 2.73%.

Going from CCCCC/C=C\C/C=C\C/C=C\C/C=C\CCCC(=O)NC1CC1 to O=c1c(O)c(-c2ccc(O)c(O)c2)oc2cc(O)cc(O)c12, the viability (% of control) falls from 86.9% to 46.1%.
